Experimental data as given in PubChem BioAssay (NCATS).
Records with an inconclusive call do not appear. Calls of active or inactive are those of the source. Unless noted, calls come from the whole dose curve; as a rule, active = well fitted curve in the direction sought with a large enough effect; inconclusive = small, poorly fitted or top-dose-only effect, or another doubt; inactive = no such curve, though single readings can be large; an effect the other way counts as inactive or inconclusive.

Legend:
[1] = qHTS assay for measurement of the activity of small molecule inhibitors on Zika virus induced Caspase-3 activity in human iPSC derived neural progenitor cells (hNPCs) (AID 1224857); note: % of control where 0% means no effect; nearly all actives have a fitted effect of over 65% in size
Procedure, shortened: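 Zika virus (2 FFU/cell) infection of human iPSC-derived NPCs, 6 h, following 1 h compound preincubation. Read-out: Caspase-Glo 3/7 luminescence.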

[2] = qHTS assay for measurement of the activity of small molecule inhibitors on Zika virus induced Caspase-3 activity in human astrocytoma cells (AID 1224859);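 note: plate controls were ZIKV-infected untreated cells for no effect and uninfected cells for full effect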
Procedure, shortened: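 Caspase activation in ZIKV-infected SNB-19 cells (2 FFU/cell, 6 h) measured by Caspase-Glo 3/7 luminescence after 30 min RT; compound pre-incubated 1 h; normalised to uninfected and infected controls.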

[3] = P-glycoprotein substrates identified in KB-8-5-11 adenocarcinoma cell line, qHTS therapeutic library screen (AID 1346987); note: nearly all actives have a fitted effect of over 65% in size; note: potency is the fitted concentration of half-maximal effect
Procedure, shortened: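 Human cervical adenocarcinoma KB-8-5-11 cells, selected in colchicine to over-express P-gp and assayed without it, were exposed for 72 h to titrated compounds. An ATP-based luminescent viability signal gave AC50.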

[4] = NS1 protein of Zika virus - qHTS assay to identify small molecule inhibitors in human HEK 293 cells (AID 1347053);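 note: series mostly up to about 46 µM; plate controls were infected untreated cells for no effect and uninfected cells for full effect; nearly all actives have a fitted effect of over 55% in size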
Procedure, shortened: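 In this cell-based screen, HEK 293 cultures received compound for one hour before Zika MR766 at MOI = 0.5. NS1 was quantified 24 hours later by TR-FRET, normalized to virus-free wells and infected wells.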

[5] = qHTS of pediatric cancer cell lines to identify multiple opportunities for drug repurposing: Primary screen for TC32 cells (AID 1347089); note: nearly all actives have a fitted effect of over 60% in size; note: potency is the fitted concentration of half-maximal effect
Procedure, shortened: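 A viability screen of TC32 cells was run over 48 h, with primary MIPE doses spanning 0.78 nM–46 µM and NPC doses 0.59 nM–46 µM. ATP luminescence (CellTiter-Glo) served as the read-out.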

[6] = qHTS Assay for Identifying Gametocytocidal Compounds (AID 743244); note: potency is the fitted concentration of half-maximal effect;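 for max response: % is set by controls: 0 for no effect and ±100 for the full control effect; actives lower the fluorescent signal which means gametocytes are killed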; settings: P. falciparum 3D7 stage III-V gametocytes, alamarBlue, 72 h; max response: stronger effect = lower value
Procedure, shortened: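 Fluorescence at Ex 525/Em 598 nm, recorded 24 h after alamarBlue addition, reports residual metabolic activity of 3D7 gametocytes (stages III–V) following 72 h compound exposure at 37 °C, 5% CO2.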

[7] = Natriuretic polypeptide receptor (hNpr1) antagonism - Pilot counterscreen GloSensor control cell line (AID 1347045; calls by dose curve; note: series mostly up to about 38 µM; % is set by controls: 0 for no effect and ±100 for the full control effect)
Procedure, shortened: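 The SNP-driven cGMP luminescence signal (50 uM, 20 min, room temperature) was measured in GloSensor HEK293 control cells. Compounds were tested as a LOPAC titration series and preincubated for 30-50 min.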

[8] = target: Atrial natriuretic peptide receptor 1 (Homo sapiens) (UniProt P16066); experiment: Natriuretic polypeptide receptor (hNpr1) antagonism - Pilot screen (AID 1347049; calls by dose curve;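 note: HEK293 cells with hNpr1 and GloSensor cGMP luciferase stimulated by 0.1 nM hNppA; agonist-evoked cGMP luminescence read 20 min after hNppA addition; series mostly up to about 58 µM; % is set by controls: 0 for no effect and ±100 for the full control effect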)
Procedure, shortened: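 Cells expressing receptor plus cGMP biosensor are seeded and incubated overnight at 37C, then loaded with GloSensor reagent (2% final) at room temperature for 2 h. Library compounds go on for 30 min. A pre-read precedes agonist (hNppA, 0.1 nM final) and a 20-min readout.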

[9] = target: T1, Tyrosine-protein phosphatase non-receptor type substrate 1 (Homo sapiens) + Leukocyte surface antigen CD47 (Homo sapiens) (UniProt P78324+Q08722); experiment: CD47-SIRPalpha protein protein interaction - LANCE assay qHTS validation (AID 1347057; active = well fitted curve in the direction sought with a large enough effect in the signal ratio, with a control signal flat, not every such curve was filed as active; the % refers to the signal ratio; note: series mostly up to about 38 µM; 0% is about no effect)
Procedure, shortened: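 Inhibition of soluble CD47/SIRPalpha ectodomain association by titrated compounds, measured as 665/615 nm time-resolved FRET ratio after sequential 30 min room-temperature incubations.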

[10] = target: T1, Tyrosine-protein phosphatase non-receptor type substrate 1 (Homo sapiens) + Leukocyte surface antigen CD47 (Homo sapiens); experiment: CD47-SIRPalpha protein protein interaction - HTRF assay qHTS validation (AID 1347058; active = well fitted curve in the direction sought with a large enough effect in the signal ratio, not every such curve was filed as active; the % refers to the signal ratio; note: series mostly up to about 38 µM; 0% is about no effect)
Procedure, shortened: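 Soluble extracellular domains (6His-CD47, Avi-tag-biotinylated SIRPalpha) in PBS pH 7.4 with 0.05% IGEPAL CA-630. Compounds were preincubated 30 min at RT with CD47 and anti-His-Eu, then SIRPalpha and SAV-XL665 were added. TR-FRET 665/615 ratio.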

[11] = target: T1, Tyrosine-protein phosphatase non-receptor type substrate 1 (Homo sapiens) + Leukocyte surface antigen CD47 (Homo sapiens); experiment: CD47-SIRPalpha protein protein interaction - Alpha assay qHTS validation (AID 1347059);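 note: bead proximity luminescence from CD47 binding SIRPalpha after compound preincubation with SIRPalpha; % is set by controls: 0 for no effect and ±100 for the full control effect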
Procedure, shortened: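 In PBS (pH 7.4) with 0.05% IGEPAL CA-630, compound is preincubated with biotin-Avi-SIRPalpha ectodomain before His-CD47 ectodomain and affinity beads are added. Light-protected room-temperature incubations; AlphaScreen readout.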

[12] = target: Parathyroid hormone/parathyroid hormone-related peptide receptor (Homo sapiens) (UniProt Q03431); experiment: qHTS for PTHR1 Agonists: Optimization Screen against the NCGC LOPAC library (AID 1347079);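 note: GloSensor cAMP luminescence in HEK-293 GP2 cells expressing human PTHR1 with IBMX; 0% is about no effect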
Procedure, shortened: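 Signal increase flags agonism. GP2 cells, derived from HEK-293, express human PTHR1 and a GloSensor cAMP construct.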

Chain of Parathyroid hormone/parathyroid hormone-related peptide receptor (Homo sapiens) (Q03431 whole entry, looked up): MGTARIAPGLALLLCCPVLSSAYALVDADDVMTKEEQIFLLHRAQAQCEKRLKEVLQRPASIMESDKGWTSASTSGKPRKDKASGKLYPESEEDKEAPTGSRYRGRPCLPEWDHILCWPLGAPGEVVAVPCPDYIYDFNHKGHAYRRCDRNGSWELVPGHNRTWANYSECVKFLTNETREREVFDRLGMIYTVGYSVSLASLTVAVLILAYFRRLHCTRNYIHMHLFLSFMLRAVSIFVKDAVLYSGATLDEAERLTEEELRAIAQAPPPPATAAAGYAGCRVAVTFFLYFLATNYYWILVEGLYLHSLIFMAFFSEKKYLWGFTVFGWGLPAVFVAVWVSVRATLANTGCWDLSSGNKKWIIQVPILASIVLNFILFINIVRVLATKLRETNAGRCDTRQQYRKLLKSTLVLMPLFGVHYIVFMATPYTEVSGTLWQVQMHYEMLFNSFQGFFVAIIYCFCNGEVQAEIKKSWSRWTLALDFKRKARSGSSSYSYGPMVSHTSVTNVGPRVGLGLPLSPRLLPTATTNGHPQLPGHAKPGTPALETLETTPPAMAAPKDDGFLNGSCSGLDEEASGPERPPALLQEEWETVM
Chain of Atrial natriuretic peptide receptor 1 (Homo sapiens) (P16066 whole entry, looked up): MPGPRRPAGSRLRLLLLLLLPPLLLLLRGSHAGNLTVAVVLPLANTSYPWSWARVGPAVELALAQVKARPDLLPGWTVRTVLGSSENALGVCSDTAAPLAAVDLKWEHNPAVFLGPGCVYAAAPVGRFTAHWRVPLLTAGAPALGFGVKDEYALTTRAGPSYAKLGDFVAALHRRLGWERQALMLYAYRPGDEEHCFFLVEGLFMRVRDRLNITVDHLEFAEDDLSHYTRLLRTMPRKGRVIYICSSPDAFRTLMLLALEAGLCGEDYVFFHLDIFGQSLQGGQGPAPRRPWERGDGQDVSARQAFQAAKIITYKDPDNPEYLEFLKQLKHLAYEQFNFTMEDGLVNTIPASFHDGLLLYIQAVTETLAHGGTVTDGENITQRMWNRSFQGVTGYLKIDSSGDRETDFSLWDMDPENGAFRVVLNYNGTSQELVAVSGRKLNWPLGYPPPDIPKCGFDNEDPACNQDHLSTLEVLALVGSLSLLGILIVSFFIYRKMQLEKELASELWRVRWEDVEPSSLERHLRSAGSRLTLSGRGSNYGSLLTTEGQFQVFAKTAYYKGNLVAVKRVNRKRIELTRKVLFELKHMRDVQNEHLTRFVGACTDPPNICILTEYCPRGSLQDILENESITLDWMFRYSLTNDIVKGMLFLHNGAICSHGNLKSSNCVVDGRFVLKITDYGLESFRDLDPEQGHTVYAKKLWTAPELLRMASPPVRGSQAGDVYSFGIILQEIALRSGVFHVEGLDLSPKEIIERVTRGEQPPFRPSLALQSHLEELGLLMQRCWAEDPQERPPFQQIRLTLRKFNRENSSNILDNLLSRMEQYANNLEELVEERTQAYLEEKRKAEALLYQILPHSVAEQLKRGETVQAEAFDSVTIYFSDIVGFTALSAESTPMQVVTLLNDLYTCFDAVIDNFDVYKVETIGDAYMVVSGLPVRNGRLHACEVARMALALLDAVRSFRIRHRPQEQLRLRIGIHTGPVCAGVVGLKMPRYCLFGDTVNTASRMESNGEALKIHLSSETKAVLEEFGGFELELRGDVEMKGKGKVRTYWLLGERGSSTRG
T1 sequence (P78324 whole entry, looked up, the tested form may be a part): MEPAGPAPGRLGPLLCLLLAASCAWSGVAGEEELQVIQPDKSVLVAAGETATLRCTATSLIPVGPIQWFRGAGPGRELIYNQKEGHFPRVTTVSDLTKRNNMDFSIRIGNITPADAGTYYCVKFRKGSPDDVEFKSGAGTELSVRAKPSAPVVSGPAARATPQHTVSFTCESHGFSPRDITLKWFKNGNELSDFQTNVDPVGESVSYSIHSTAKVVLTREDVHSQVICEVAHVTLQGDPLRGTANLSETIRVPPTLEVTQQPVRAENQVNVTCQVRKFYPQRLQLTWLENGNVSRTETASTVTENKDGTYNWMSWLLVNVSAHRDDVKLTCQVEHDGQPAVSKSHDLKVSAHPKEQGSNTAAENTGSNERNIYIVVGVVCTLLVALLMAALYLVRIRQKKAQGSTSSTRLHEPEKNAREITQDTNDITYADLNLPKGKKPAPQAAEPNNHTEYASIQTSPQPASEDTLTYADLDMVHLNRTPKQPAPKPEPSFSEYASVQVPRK
T1 sequence (Q08722 whole entry, looked up, the tested form may be a part): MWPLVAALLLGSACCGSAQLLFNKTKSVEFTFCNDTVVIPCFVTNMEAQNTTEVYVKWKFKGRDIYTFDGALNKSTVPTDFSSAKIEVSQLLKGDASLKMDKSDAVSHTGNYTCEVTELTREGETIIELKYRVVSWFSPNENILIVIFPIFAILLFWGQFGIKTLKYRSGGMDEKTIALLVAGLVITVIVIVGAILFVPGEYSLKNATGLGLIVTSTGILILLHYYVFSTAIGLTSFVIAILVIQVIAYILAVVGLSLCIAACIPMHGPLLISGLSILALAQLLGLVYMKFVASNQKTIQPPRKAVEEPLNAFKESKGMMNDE

C[N+]1(CC2COC(c3ccccc3)(c3ccccc3)O2)CCCCC1 (stereo not given)
inactive: Potency [1] | outcome [2] | Potency [3] | Potency [4] | Potency [5]

COC(=O)C1=CO[C@@H](O)[C@@H]2C(CO)=CC[C@H]12
inactive: max response [6] 18% | Potency [1] | outcome [2] | Potency [3] | Potency [7] | Potency [8] | Potency [4] | outcome [9] | outcome [10] | Potency [11] | outcome [12]

O=C(Nc1ccc(S(=O)(=O)N2CCOCC2)cc1)c1cc(Cl)ccc1NS(=O)(=O)c1ccc(Cl)s1
inactive: max response [6] 15.3% | Potency [1] | outcome [2] | Potency [3] | Potency [4] | Potency [5]

O=C(OCC1(COC(=O)c2cccnc2)CCCC(COC(=O)c2cccnc2)(COC(=O)c2cccnc2)C1O)c1cccnc1
inactive: max response [6] -9.22% | Potency [1] | outcome [2] | Potency [3] | Potency [4] | Potency [5]

OC[C@]1(O)OC[C@@H](O)[C@H](O)[C@@H]1O
inactive: max response [6] 13.1% | Potency [1] | outcome [2] | Potency [3] | Potency [4] | Potency [5]

COc1ccccc1OCC1CNC(=O)O1 (stereo not given)
inactive: max response [6] -14.2% | Potency [1] | outcome [2] | Potency [3] | Potency [4] | Potency [5]

CN(CC1(C)CCCO1)S(=O)(=O)c1ccc(Cl)c(S(N)(=O)=O)c1 (stereo not given)
inactive: max response [6] -10.7% | Potency [1] | outcome [2] | Potency [3] | Potency [4] | Potency [5]

Cc1nn(-c2ccccc2)c(C)c1/C=N/N1CCN(Cc2ccccc2)CC1
inactive: max response [6] 1.48% | Potency [1] | outcome [2] | Potency [3] | Potency [7] | Potency [8] | outcome [9] | outcome [10] | Potency [11] | outcome [12]

O=C(CCCCCCCCC#CI)Oc1ccccc1
inactive: Potency [1] | outcome [2] | Potency [3] | Potency [4] | Potency [5]

Nc1ncnc2n[nH]c(Nc3ccc(F)cc3)c12
inactive: max response [6] 6.51% | Potency [1] | outcome [2] | Potency [3] | Potency [7] | Potency [8] | outcome [9] | outcome [10] | Potency [11] | outcome [12]

CC(=O)N[C@@H](CCC(N)=O)C(=O)O
inactive: max response [6] 4.31% | Potency [1] | outcome [2] | Potency [3] | Potency [4] | Potency [5]

CCCC(=O)O[C@]1(C(=O)COC(=O)CC)CC[C@H]2[C@@H]3CCC4=CC(=O)CC[C@]4(C)[C@H]3[C@@H](O)C[C@@]21C
inactive: max response [6] 31.6% | Potency [1] | outcome [2] | Potency [3] | Potency [4] | Potency [5]

Cc1cc2nc3ccc(=[N+](C)C)cc-3sc2cc1N
active: Potency [6] 6.31 µM | Potency [3] 6.51 µM | Potency [5] 2.97 µM
inactive: Potency [1] | outcome [2] | Potency [4]

O=C(O)Cc1ccc(OCCNC[C@H](O)c2ccccc2)cc1
inactive: max response [6] -2.47% | Potency [1] | outcome [2] | Potency [3] | Potency [4] | Potency [5]

CC(C)(C)c1nnc(NS(=O)(=O)c2ccccc2)s1
inactive: max response [6] 0.521% | Potency [1] | outcome [2] | Potency [3] | Potency [4] | Potency [5]

CO[C@@]1(NC(=O)CSC[C@@H](N)C(=O)O)C(=O)N2C(C(=O)O)=C(CSc3nnnn3C)CS[C@@H]21
inactive: max response [6] 3.25% | Potency [1] | outcome [2] | Potency [3] | Potency [4] | Potency [5]

O=C(O)Cc1ccccc1Oc1ccc(Cl)cc1Cl
inactive: max response [6] 10.5% | Potency [1] | outcome [2] | Potency [3] | Potency [4] | Potency [5]

O=C(NN1CCCC1)NS(=O)(=O)c1ccc(Cl)cc1
inactive: max response [6] 0.581% | Potency [1] | outcome [2] | Potency [3] | Potency [4] | Potency [5]

CC(=O)Nc1ccc(S(=O)(=O)Nc2cc(C)on2)cc1
inactive: max response [6] 3.06% | Potency [1] | outcome [2] | Potency [3] | Potency [4] | Potency [5]

N[C@@H](Cc1cc(I)c(O)c(I)c1)C(=O)O
inactive: max response [6] 18.2% | Potency [1] | outcome [2] | Potency [3] | Potency [4] | Potency [5]

O=C(O)c1[nH]n(-c2ccc(S(=O)(=O)O)cc2)c(=O)c1N=Nc1ccc(S(=O)(=O)O)cc1
inactive: max response [6] -0.65% | Potency [1] | outcome [2] | Potency [3] | Potency [4] | Potency [5]

CO[C@]1(NC(=O)CSC(F)F)C(=O)N2C(C(=O)O)=C(CSc3nnnn3CCO)CO[C@H]21
inactive: max response [6] 19.9% | Potency [1] | outcome [2] | Potency [3] | Potency [4] | Potency [5]

CCC(C(=O)NC(=O)NC(C)=O)c1ccccc1 (stereo not given)
inactive: max response [6] -11.8% | Potency [1] | outcome [2] | Potency [3] | Potency [4] | Potency [5]

O=C(O)CCC(=O)OC[C@@H](NC(=O)C(Cl)Cl)[C@H](O)c1ccc([N+](=O)[O-])cc1
inactive: max response [6] -4.91% | Potency [1] | outcome [2] | Potency [3] | Potency [4] | Potency [5]
